Screening results from PubChem BioAssay.
Most compounds without a hit are left out; they make up all but 3.9% or so of the library.
PLC-gamma1 inh: PLC-gamma1 (human) inhibition, primary screen | purified PLC-gamma1, fluorogenic substrate, fluorescence | AID 720700 | P19174 | inhibition, % at 12.2 µM | 0.84% of 370,000 active
Target sequence (P19174 whole entry, looked up): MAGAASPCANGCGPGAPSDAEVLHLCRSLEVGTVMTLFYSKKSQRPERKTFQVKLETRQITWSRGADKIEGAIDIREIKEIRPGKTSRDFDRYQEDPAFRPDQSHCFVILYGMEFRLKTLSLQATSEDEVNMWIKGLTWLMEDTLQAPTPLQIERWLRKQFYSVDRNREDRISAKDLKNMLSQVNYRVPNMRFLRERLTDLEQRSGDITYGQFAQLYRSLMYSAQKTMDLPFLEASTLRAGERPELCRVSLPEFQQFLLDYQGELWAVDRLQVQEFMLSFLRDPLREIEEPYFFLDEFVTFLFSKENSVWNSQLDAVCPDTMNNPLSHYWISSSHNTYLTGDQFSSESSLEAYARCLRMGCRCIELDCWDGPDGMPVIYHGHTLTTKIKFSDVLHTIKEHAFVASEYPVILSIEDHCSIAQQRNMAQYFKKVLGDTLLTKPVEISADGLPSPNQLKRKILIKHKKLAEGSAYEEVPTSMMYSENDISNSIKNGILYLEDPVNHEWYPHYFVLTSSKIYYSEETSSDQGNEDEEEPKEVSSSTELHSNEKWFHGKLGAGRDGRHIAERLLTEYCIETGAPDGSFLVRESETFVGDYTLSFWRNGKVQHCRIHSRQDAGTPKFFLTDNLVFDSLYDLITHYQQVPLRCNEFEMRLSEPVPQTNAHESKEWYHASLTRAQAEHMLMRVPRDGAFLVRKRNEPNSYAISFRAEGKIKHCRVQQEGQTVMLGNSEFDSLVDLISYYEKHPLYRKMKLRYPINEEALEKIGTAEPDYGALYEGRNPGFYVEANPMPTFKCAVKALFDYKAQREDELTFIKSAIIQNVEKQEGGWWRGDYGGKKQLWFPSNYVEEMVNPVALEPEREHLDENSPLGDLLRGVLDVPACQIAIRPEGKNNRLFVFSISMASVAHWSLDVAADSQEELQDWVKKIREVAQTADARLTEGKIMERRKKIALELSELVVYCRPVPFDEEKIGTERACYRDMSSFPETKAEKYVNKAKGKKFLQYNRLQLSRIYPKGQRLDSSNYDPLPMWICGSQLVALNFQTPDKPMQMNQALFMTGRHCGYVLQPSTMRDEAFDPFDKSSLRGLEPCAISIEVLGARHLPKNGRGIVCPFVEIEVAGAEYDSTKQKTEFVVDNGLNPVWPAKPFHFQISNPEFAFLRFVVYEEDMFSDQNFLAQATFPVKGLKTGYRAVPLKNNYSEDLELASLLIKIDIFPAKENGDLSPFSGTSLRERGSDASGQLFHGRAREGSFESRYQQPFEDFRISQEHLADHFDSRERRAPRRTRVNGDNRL
PLC-beta3 inh: PLC-beta3 (human) inhibition, primary screen. Q01970. Purified PLC-beta3, fluorogenic substrate, fluorescence. inhibition, % at 12.2 µM. 0.18% of 370,000 active; in the data active = inhibition above about 11%
HIF activator: HIF pathway transcriptional activation | 0.32% of 300,000 active | U2OS HRE-luciferase reporter, luminescence; normalized: DMSO 0%, desferrioxamine 100% | activation, % at 7.5 µM (by protocol);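 active = mean activation of at least 10% of the iron chelator positive control signal, with at least half of replicates also reaching 10%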
HGIII-sPLA2 inh: Blocks human group III sPLA2 activity; Q9NZ20; QFRET BODIPY PC-A2 liposome hydrolysis, fluorescence; inhibition, % at 12.2 µM; 0.56% of 370,000 active;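 active = inhibition above mean plus 3 SD of compounds lying within the high and low control bounds, cut at about 19% in these data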
AHR act: human AHR activation; activation, % at 5 µM; P35869; AHR-responsive luciferase reporter cells, luminescence; 2.5% of 320,000 active; in the data active = activation above about 47%
CR mimetic SO: yeast age-related superoxide inhibition as caloric restriction mimetic; 0.18% of 330,000 active; S. cerevisiae aged cells, superoxide DHE fluorescence; hits give low values; superoxide response (% of plate mean), % at 10 µM;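 active = superoxide response under a set limit, about three screen SD below normal, cut at about 65% in these data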;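 also: yeast aged for seven days with compound at 30 °C before DHE staining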
PLCgamma1 ctr: counter-screen for PLC-beta3 inhibitors: inhibitors of human PLC-gamma1 | inhibition, % at 12.3 µM | AID 743258 | 3.1% of 3,300 active | purified PLC-gamma1, fluorogenic substrate, fluorescence | shares compounds with PLC-gamma1 inh
PLCbeta3 conf: human PLC-beta3 inhibition, confirmation. shares compounds with PLC-gamma1 inh. purified PLC-beta3, fluorogenic substrate fluorescence. inhibition, % at 12.3 µM. 1% of 3,300 active. AID 743261; in the data active = inhibition above about 11%
Large screens that a line does not name were inactive (follow-up assays come after a bar, where shown). Rule as the data show it, unless noted: active = inhibition above about 9.5%; inactive = the rest.

COC(=O)CCCCCCCCCC[N+]1(C)CCCCC1	PLC-beta3 inh 10.8 | PLCgamma1 ctr inactive | PLCbeta3 conf inactive
Cc1c(C(=O)N2CCN(C/C=C/c3ccccc3)CC2)oc2c(F)cccc12	none (no result: HIF activator)
O=C(O)c1ccccc1N1C(=O)C2C3c4ccccc4C(Br)(c4ccccc43)C2C1=O (stereo not given)	PLC-gamma1 inh 17.9 | PLCgamma1 ctr inactive | PLCbeta3 conf inactive
CCOC(=O)c1ccc(-n2cnc(-c3ccc([N+](=O)[O-])cc3)c2)cc1	none (no result: HIF activator, AHR act, CR mimetic SO)
COc1ccc(CCN(C)C(=O)CCNC(=O)c2ccc(Br)cc2)cc1OC	PLC-gamma1 inh 11 | PLCgamma1 ctr inactive | PLCbeta3 conf inactive
Cc1ccc(-c2cc(N)n(-c3ccc(F)cc3)n2)cc1	PLC-gamma1 inh 13, HIF activator inconclusive | PLCgamma1 ctr inactive | PLCbeta3 conf inactive
COCCn1c(C)cc(C(=O)COC(=O)c2ccc(Br)o2)c1C	PLC-gamma1 inh 10 | PLCgamma1 ctr inactive | PLCbeta3 conf inactive
Nn1cnnc1N/N=C/c1ccc(F)cc1	PLC-gamma1 inh 15.9 | PLCgamma1 ctr inactive | PLCbeta3 conf inactive
CC(C)(C)c1ccc(C(=O)N2CCNCC2)cc1	none
O=C(NCC(c1ccco1)N1CCCC1)c1cccc(S(=O)(=O)Nc2ccc(F)cc2)c1 (stereo not given)	none (no result: HIF activator)
CC(C)CNC(=O)OCc1cn(Cc2c(F)cccc2F)nn1	none (no result: HIF activator, AHR act, CR mimetic SO)
Cc1cc2c(c(=O)o1)[C@@]1(C(=O)N(C)c3ccc([N+](=O)[O-])cc31)C1=C(CCCC1=O)O2	PLC-gamma1 inh 9.5 (no result: HIF activator, AHR act, CR mimetic SO) | PLCgamma1 ctr inactive | PLCbeta3 conf inactive
NC1=NC[C@H](Cc2ccc(O)cc2)N1CCc1cc(C(F)(F)F)cc(C(F)(F)F)c1	PLC-gamma1 inh 10 | PLCgamma1 ctr inactive | PLCbeta3 conf inactive
COc1cc2c(c(OC)c1OC)-c1ccc(OC)c(=O)cc1C(NC(C)=O)CC2 (stereo not given)	PLC-gamma1 inh 10.2 | PLCgamma1 ctr inactive | PLCbeta3 conf inactive
O=C(NCCc1ccccc1)OCc1cn(-c2cccc(Cl)c2)nn1	none (no result: HIF activator, AHR act, CR mimetic SO)
CN(CCO)c1cccc2c1S(=O)(=O)N(Cc1cn(Cc3cccc(F)c3)nn1)Cc1ccccc1O2	none (no result: HIF activator, AHR act, CR mimetic SO)
Cc1[nH]c2ccccc2c1C(=O)CSC(=S)N1CCCCC1	PLC-gamma1 inh 15 | PLCgamma1 ctr inactive | PLCbeta3 conf inactive
O=C(NCC(=O)N1CCc2ccccc2C1)c1ccc(Cl)cc1Cl	PLC-gamma1 inh 11.8 | PLCgamma1 ctr inactive | PLCbeta3 conf inactive
NC(=O)NC(=O)CSc1cccc(C(F)(F)F)c1	PLC-gamma1 inh 9.5 (no result: HIF activator) | PLCgamma1 ctr inactive | PLCbeta3 conf inactive
CC12CCC(=O)N1C(C(=O)Nc1cccc(S(=O)(=O)N3CCCCCC3)c1)CS2 (stereo not given)	PLC-gamma1 inh 10.3 | PLCgamma1 ctr inactive | PLCbeta3 conf inactive
COc1cc(OC)cc(C(=O)NCC(=O)OCC(=O)N2c3ccccc3NC(=O)C2(C)C)c1	PLC-gamma1 inh 11 | PLCgamma1 ctr inactive | PLCbeta3 conf inactive
C#CCNC(=O)C[C@@H]1C(=O)N2CCCC3=C2[C@@]1(C(=O)OC)CCCC3	none (no result: HIF activator, AHR act, CR mimetic SO)
CCCCNC(=O)NS(=O)(=O)c1ccc(NC(=O)CSc2nnc(-c3ccc(Cl)cc3)n2N)cc1	none (no result: HIF activator, AHR act, CR mimetic SO)
Cc1ccc(NC(=O)CCNS(=O)(=O)c2cccc3nsnc23)cc1F	none
Cc1ccc(O)c(-c2cc(C(=O)Nc3cccnc3)[nH]n2)c1	PLC-gamma1 inh 10.8, AHR act 59.8 | PLCgamma1 ctr inactive | PLCbeta3 conf inactive
c1ccc(N2CCN(c3ncnc4scc(-c5cccs5)c34)CC2)cc1	PLC-gamma1 inh 11.1 | PLCgamma1 ctr inactive | PLCbeta3 conf inactive
CC1CCC2(CC1)CCN(CCCOC(=O)Nc1cccc(F)c1)C2=O (stereo not given)	none (no result: HIF activator, AHR act, CR mimetic SO)
N#Cc1cccc(-c2ccccc2C(=O)NC2CCCCN(Cc3ccc(Cl)cc3)C2=O)c1 (stereo not given)	none (no result: HIF activator, AHR act, CR mimetic SO)
CCC(=O)Nc1cccc(NC(=S)NC(=O)c2ccc(Cl)cc2)c1	none
Cc1ccc(S(=O)(=O)NC[C@H]2CN(S(=O)(=O)c3ccc(C)cc3)[C@@H](Cc3ccccc3)CO2)cc1	none (no result: HIF activator, AHR act, CR mimetic SO)
COc1cc(/C=C(\C#N)C(=O)c2ccc(O)c(O)c2)cc(I)c1O	PLC-gamma1 inh 10 (no result: HIF activator) | PLCgamma1 ctr inactive | PLCbeta3 conf inactive
O=C(NCCc1cccs1)Nc1ccc2nc([C@@H]3O[C@H](CO)[C@@H](O)[C@H]3O)[nH]c2c1	none (no result: HIF activator, AHR act, CR mimetic SO)
CCCCN(C(=O)CC1CCCC1)c1c(N)n(CC(C)C)c(=O)[nH]c1=O	none
COc1ccccc1N1CCN(S(=O)(=O)CCNC(=O)CCc2ccccc2)CC1	PLC-gamma1 inh 9.7 (no result: HIF activator, AHR act, CR mimetic SO) | PLCgamma1 ctr inactive | PLCbeta3 conf inactive
O=C(N/N=C\c1cc(Br)cs1)C1COc2ccccc2O1 (stereo not given)	none
COc1ccc(-c2csc(NC(=O)c3nc(-c4ccccc4)oc3C)n2)cc1	none
COC(=O)[C@]12C[C@H](CC(=O)NCC3CCCCC3)C(=O)N(Cc3cccc4ccccc34)C1=C[C@H](C1CCCC1)O[C@@H]2C	PLC-gamma1 inh 10.9 (no result: HIF activator, AHR act, CR mimetic SO) | PLCgamma1 ctr inactive | PLCbeta3 conf inactive
C#CCNC(=O)C[C@H]1C[C@@]2(C(=O)OC)C(=C[C@H](C(C)C)O[C@@H]2C2CC2)N(Cc2ccccc2)C1=O	none (no result: HIF activator, AHR act, CR mimetic SO)
CCN(CC)C(=O)CSc1nnc(-c2ccc(C(C)(C)C)cc2)n1Cc1ccco1	none (no result: HIF activator, AHR act, CR mimetic SO)
CC(=O)c1ccc(NS(=O)(=O)c2ccc([N+](=O)[O-])cc2)cc1	PLC-beta3 inh 17 (no result: HIF activator, AHR act, CR mimetic SO) | PLCgamma1 ctr inactive | PLCbeta3 conf inactive
CC(C)c1cc(C(C)C)c(S(=O)(=O)N2CCC(C(=O)NCc3cccs3)CC2)c(C(C)C)c1	none (no result: HIF activator, AHR act, CR mimetic SO)
O=C(CSc1nc2ccccc2c(=O)n1-c1ccc(Cl)c(Cl)c1)Nc1ccc2c(c1)CCC2	PLC-gamma1 inh 11.3 (no result: HIF activator, AHR act, CR mimetic SO) | PLCgamma1 ctr inactive | PLCbeta3 conf inactive
CCNC(=O)N1C[C@H]2CON(C)[C@H]2C[C@H]1c1ccc(N2CCCCC2)cc1	none (no result: HIF activator, AHR act, CR mimetic SO)
Cn1cccc1C(=O)OCC(=O)Nc1cccc(S(=O)(=O)N2CCOCC2)c1	PLC-gamma1 inh 11 | PLCgamma1 ctr inactive | PLCbeta3 conf inactive
CC(=O)c1sc(Nc2cccc3ccccc23)nc1C	none
CCn1nc(C)c(/C=N/NC(=S)Nc2ccc(Cl)cc2Cl)c1C	PLC-beta3 inh 11.5, AHR act 52.8 | PLCgamma1 ctr inactive | PLCbeta3 conf inactive
CCCCCNC(=O)[C@@H]1CSC2c3ccccc3C(=O)N21 (stereo not given in full)	PLC-gamma1 inh 13 | PLCgamma1 ctr inactive | PLCbeta3 conf inactive
O=C(C(=O)N1CCC(CNS(=O)(=O)c2ccccc2OC(F)(F)F)CC1)c1cccs1	none (no result: HIF activator, AHR act, CR mimetic SO)
